Substitutions are numbered along the chain they refer to.

Assay in all cases: PBM; 200 nM protein, PBS
Details in all cases: dsDNA, one strand shown

Experiment [1] concerns the target HESX1 (Homo sapiens, UniProt Q9UBX0 95-180, R165K).
The target in experiment [2] is HOXB9 (Homo sapiens, UniProt P17482 171-250, T197M).
In experiment [3] the target is ALX4 (Homo sapiens, UniProt Q9H161 200-286).
The target of experiment [4] is PRRX1 (Homo sapiens, UniProt P54821 80-166, F113S).
The target in experiment [5] is ALX4 (Homo sapiens, UniProt Q9H161 200-286, Q225E).
In experiment [6] the target is HESX1 (Homo sapiens, UniProt Q9UBX0 95-180).
Experiment [7] addresses HOXB9 (Homo sapiens, UniProt P17482 171-250).
Experiment [8] addresses MSX2 (Homo sapiens, UniProt P35548 130-214, R199I).
Experiment [9] addresses ALX1 (Homo sapiens, UniProt Q15699 118-204, L144V).
The target of experiment [10] is ALX1 (Homo sapiens, UniProt Q15699 118-204, L144R).
Experiment [11] concerns the target MSX2 (Homo sapiens, UniProt P35548 130-214).
For experiment [12], the target named is PROP1 (Homo sapiens, UniProt O75360 56-141).
Experiment [13] has as its target HESX1 (Homo sapiens, UniProt Q9UBX0 95-180, R109Q).
In experiment [14] the target is PROP1 (Homo sapiens, UniProt O75360 56-141, R99H).
Experiment [15] deals with ALX3 (Homo sapiens, UniProt O95076 139-225, L168Q).
For experiment [16], the target named is HESX1 (Homo sapiens, UniProt Q9UBX0 95-180, P111T).
For experiment [17], the target named is HOXB9 (Homo sapiens, UniProt P17482 171-250, R186Q).
Experiment [18] addresses ALX3 (Homo sapiens, UniProt O95076 139-225, L168V).
For experiment [19], the target named is PROP1 (Homo sapiens, UniProt O75360 56-141, F88S).
Experiment [20] has as its target MSX2 (Homo sapiens, UniProt P35548 130-214, F161Y).
Experiment [21] has as its target HESX1 (Homo sapiens, UniProt Q9UBX0 95-180, F115L).
Experiment [22] concerns the target PRRX1 (Homo sapiens, UniProt P54821 80-166).
The target of experiment [23] is T1, VENTX (Homo sapiens, UniProt O95231 78-163, R121Q).
T1 sequence: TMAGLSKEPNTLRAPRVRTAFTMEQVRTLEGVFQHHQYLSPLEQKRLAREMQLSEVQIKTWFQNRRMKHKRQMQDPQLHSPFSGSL

Experiment [24] addresses T2, SIX6 (Homo sapiens, UniProt O95475 114-200, L167I).
T2 sequence: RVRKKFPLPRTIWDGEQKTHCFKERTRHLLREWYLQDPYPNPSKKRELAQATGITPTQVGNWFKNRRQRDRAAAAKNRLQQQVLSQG

Experiment [25] deals with HOXC9 (Homo sapiens, UniProt P31274 178-260, K195R).
The target in experiment [26] is T3, VENTX (Homo sapiens, UniProt O95231 78-163).
T3 sequence: T1 sequence with Q44R

Experiment [27] concerns the target T4, SIX6 (Homo sapiens, UniProt O95475 114-200, L143V).
T4 sequence: T2 sequence with L30V, I54L

Experiment [28] has as its target T5, SIX6 (Homo sapiens, UniProt O95475 114-200, H141N).
T5 sequence: T2 sequence with H28N, I54L

The target in experiment [29] is T6, SIX6 (Homo sapiens, UniProt O95475 114-200, T165P).
T6 sequence: T2 sequence with T52P, I54L

Experiment [30] addresses T7, VENTX (Homo sapiens, UniProt O95231 78-163, Y115F).
T7 sequence: T1 sequence with Y38F, Q44R

Experiment [31] deals with T8, SIX6 (Homo sapiens, UniProt O95475 114-200, L167M).
T8 sequence: T2 sequence with I54M

In experiment [32] the target is T9, SIX6 (Homo sapiens, UniProt O95475 114-200, L143M).
T9 sequence: T2 sequence with L30M, I54L

In experiment [33] the target is T10, SIX6 (Homo sapiens, UniProt O95475 114-200, L143I).
T10 sequence: T2 sequence with L30I, I54L

Experiment [34] concerns the target T11, SIX6 (Homo sapiens, UniProt O95475 114-200, T165G).
T11 sequence: T2 sequence with T52G, I54L

The target in experiment [35] is T12, SIX6 (Homo sapiens, UniProt O95475 114-200, T139Q).
T12 sequence: T2 sequence with T26Q, I54L

Experiment [36] addresses HOXC9 (Homo sapiens, UniProt P31274 178-260).
The target in experiment [37] is T13, SIX6 (Homo sapiens, UniProt O95475 114-200, T165A).
T13 sequence: T2 sequence with T52A, I54L

Experiment [38] deals with HOXC9 (Homo sapiens, UniProt P31274 178-260, R193K).
The target in experiment [39] is T14, SIX6 (Homo sapiens, UniProt O95475 114-200, L167V).
T14 sequence: T2 sequence with I54V

Experiment [40] deals with T15, SIX6 (Homo sapiens, UniProt O95475 114-200).
T15 sequence: T2 sequence with I54L

Experiment [41] deals with T16, SIX6 (Homo sapiens, UniProt O95475 114-200, T165I).
T16 sequence: T2 sequence with T52I, I54L

Experiment [42] has as its target HOXC9 (Homo sapiens, UniProt P31274 178-260, R222W).

Chain of HESX1 (Homo sapiens, UniProt Q9UBX0 95-180, P111T) (Q9UBX0 95-180 P111T): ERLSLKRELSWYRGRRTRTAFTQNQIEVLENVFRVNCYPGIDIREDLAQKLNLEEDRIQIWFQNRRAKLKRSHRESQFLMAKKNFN
Chain of HESX1 (Homo sapiens, UniProt Q9UBX0 95-180, F115L) (Q9UBX0 95-180 F115L): as the sequence (Q9UBX0 95-180 P111T) above, with T17P, F21L counted along it
Chain of HESX1 (Homo sapiens, UniProt Q9UBX0 95-180, R165K) (Q9UBX0 95-180 R165K): as the sequence (Q9UBX0 95-180 P111T) above, with T17P, R71K counted along it
Chain of HESX1 (Homo sapiens, UniProt Q9UBX0 95-180, R109Q) (Q9UBX0 95-180 R109Q): as the sequence (Q9UBX0 95-180 P111T) above, with R15Q, T17P counted along it
Chain of HESX1 (Homo sapiens, UniProt Q9UBX0 95-180) (Q9UBX0 95-180): as the sequence (Q9UBX0 95-180 P111T) above, with T17P counted along it
Chain of ALX1 (Homo sapiens, UniProt Q15699 118-204, L144V) (Q15699 118-204 L144V): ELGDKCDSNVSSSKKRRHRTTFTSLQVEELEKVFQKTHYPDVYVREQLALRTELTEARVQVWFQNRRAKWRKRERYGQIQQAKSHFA
Chain of HOXB9 (Homo sapiens, UniProt P17482 171-250, T197M) (P17482 171-250 T197M): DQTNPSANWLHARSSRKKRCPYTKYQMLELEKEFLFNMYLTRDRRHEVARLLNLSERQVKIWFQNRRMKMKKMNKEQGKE
Chain of ALX4 (Homo sapiens, UniProt Q9H161 200-286, Q225E) (Q9H161 200-286 Q225E): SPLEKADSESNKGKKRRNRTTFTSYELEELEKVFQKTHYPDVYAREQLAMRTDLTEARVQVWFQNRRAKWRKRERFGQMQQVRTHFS
Chain of MSX2 (Homo sapiens, UniProt P35548 130-214, F161Y) (P35548 130-214 F161Y): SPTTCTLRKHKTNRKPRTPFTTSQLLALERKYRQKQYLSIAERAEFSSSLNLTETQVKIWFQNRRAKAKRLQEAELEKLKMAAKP
Chain of ALX1 (Homo sapiens, UniProt Q15699 118-204, L144R) (Q15699 118-204 L144R): as the sequence (Q15699 118-204 L144V) above, with V27R counted along it
Chain of PROP1 (Homo sapiens, UniProt O75360 56-141) (O75360 56-141): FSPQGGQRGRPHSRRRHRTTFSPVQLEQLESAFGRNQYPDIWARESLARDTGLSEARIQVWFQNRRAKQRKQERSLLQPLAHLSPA
Chain of ALX3 (Homo sapiens, UniProt O95076 139-225, L168V) (O95076 139-225 L168V): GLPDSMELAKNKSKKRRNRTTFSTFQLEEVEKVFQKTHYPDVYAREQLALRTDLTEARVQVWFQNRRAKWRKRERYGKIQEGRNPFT
Chain of HOXC9 (Homo sapiens, UniProt P31274 178-260, R222W) (P31274 178-260 R222W): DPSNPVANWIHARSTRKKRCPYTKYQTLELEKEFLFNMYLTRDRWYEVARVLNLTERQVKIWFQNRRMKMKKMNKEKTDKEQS
Chain of ALX4 (Homo sapiens, UniProt Q9H161 200-286) (Q9H161 200-286): as the sequence (Q9H161 200-286 Q225E) above, with E26Q counted along it
Chain of PRRX1 (Homo sapiens, UniProt P54821 80-166) (P54821 80-166): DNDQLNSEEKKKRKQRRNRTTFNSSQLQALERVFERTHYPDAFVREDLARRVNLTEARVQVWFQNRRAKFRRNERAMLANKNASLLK
Chain of PROP1 (Homo sapiens, UniProt O75360 56-141, F88S) (O75360 56-141 F88S): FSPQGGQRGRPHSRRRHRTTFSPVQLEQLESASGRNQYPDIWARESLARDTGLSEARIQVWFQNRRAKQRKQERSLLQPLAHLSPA
Chain of HOXB9 (Homo sapiens, UniProt P17482 171-250) (P17482 171-250): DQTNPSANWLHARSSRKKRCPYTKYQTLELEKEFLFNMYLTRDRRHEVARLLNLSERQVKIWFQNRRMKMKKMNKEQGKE
Chain of ALX3 (Homo sapiens, UniProt O95076 139-225, L168Q) (O95076 139-225 L168Q): as the sequence (O95076 139-225 L168V) above, with V30Q counted along it
Chain of PRRX1 (Homo sapiens, UniProt P54821 80-166, F113S) (P54821 80-166 F113S): as the sequence (P54821 80-166) above, with F34S counted along it
Chain of HOXC9 (Homo sapiens, UniProt P31274 178-260, K195R) (P31274 178-260 K195R): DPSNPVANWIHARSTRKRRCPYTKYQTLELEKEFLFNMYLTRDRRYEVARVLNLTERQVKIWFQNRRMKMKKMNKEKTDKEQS
Chain of HOXC9 (Homo sapiens, UniProt P31274 178-260, R193K) (P31274 178-260 R193K): as the sequence (P31274 178-260 R222W) above, with R16K, W45R counted along it
Chain of HOXB9 (Homo sapiens, UniProt P17482 171-250, R186Q) (P17482 171-250 R186Q): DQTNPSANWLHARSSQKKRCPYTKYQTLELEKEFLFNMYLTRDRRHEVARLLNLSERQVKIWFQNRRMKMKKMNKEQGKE
Chain of PROP1 (Homo sapiens, UniProt O75360 56-141, R99H) (O75360 56-141 R99H): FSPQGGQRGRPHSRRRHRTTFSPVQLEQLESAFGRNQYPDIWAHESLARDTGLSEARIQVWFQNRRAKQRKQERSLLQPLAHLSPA
Chain of MSX2 (Homo sapiens, UniProt P35548 130-214) (P35548 130-214): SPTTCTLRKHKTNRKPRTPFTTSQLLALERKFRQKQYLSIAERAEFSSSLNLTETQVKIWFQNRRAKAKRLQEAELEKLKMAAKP
Chain of HOXC9 (Homo sapiens, UniProt P31274 178-260) (P31274 178-260): as the sequence (P31274 178-260 R222W) above, with W45R counted along it
Chain of MSX2 (Homo sapiens, UniProt P35548 130-214, R199I) (P35548 130-214 R199I): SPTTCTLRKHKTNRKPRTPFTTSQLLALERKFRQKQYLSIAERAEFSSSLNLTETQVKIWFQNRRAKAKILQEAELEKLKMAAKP

For the sequence AATAATTG, the binding signal with HESX1 [1] was 12.3 upbm affinity estimate (log intensity, higher = more binding, comparable within an allelic series); in the experiment with HOXB9 [2], 9.89 upbm affinity estimate (log intensity, higher = more binding, comparable within an allelic series); in the experiment with ALX4 [3] it was 13.5 upbm affinity estimate (log intensity, higher = more binding, comparable within an allelic series); in the experiment with PRRX1 [4] it was 11.2 upbm affinity estimate (log intensity, higher = more binding, comparable within an allelic series); in the experiment with ALX4 [5], 12.8 upbm affinity estimate (log intensity, higher = more binding, comparable within an allelic series); in the experiment with HESX1 [6] it was 12.4 upbm affinity estimate (log intensity, higher = more binding, comparable within an allelic series). The binding signal is 11.3 upbm affinity estimate (log intensity, higher = more binding, comparable within an allelic series) with HOXB9 [7]; 12.6 upbm affinity estimate (log intensity, higher = more binding, comparable within an allelic series) with MSX2 [8]; 11.5 upbm affinity estimate (log intensity, higher = more binding, comparable within an allelic series) with ALX1 [9]; 11.3 upbm affinity estimate (log intensity, higher = more binding, comparable within an allelic series) with ALX1 [10]; 13.7 upbm affinity estimate (log intensity, higher = more binding, comparable within an allelic series) with MSX2 [11]; 11 upbm affinity estimate (log intensity, higher = more binding, comparable within an allelic series) with PROP1 [12]. In addition, the binding signal with HESX1 [13] was 8.84 upbm affinity estimate (log intensity, higher = more binding, comparable within an allelic series); with PROP1 [14] it was 11.1 upbm affinity estimate (log intensity, higher = more binding, comparable within an allelic series); with ALX3 [15], 10.3 upbm affinity estimate (log intensity, higher = more binding, comparable within an allelic series); with HESX1 [16] it was 10.8 upbm affinity estimate (log intensity, higher = more binding, comparable within an allelic series); with HOXB9 [17] it was 11.1 upbm affinity estimate (log intensity, higher = more binding, comparable within an allelic series); with ALX3 [18], 9.75 upbm affinity estimate (log intensity, higher = more binding, comparable within an allelic series). Moreover, the binding signal is 7.6 upbm affinity estimate (log intensity, higher = more binding, comparable within an allelic series) in the experiment with PROP1 [19]; 13.4 upbm affinity estimate (log intensity, higher = more binding, comparable within an allelic series) in the experiment with MSX2 [20]; 8.12 upbm affinity estimate (log intensity, higher = more binding, comparable within an allelic series) in the experiment with HESX1 [21]; 13.2 upbm affinity estimate (log intensity, higher = more binding, comparable within an allelic series) with PRRX1 [22].

Regarding CAGCCAGG, the binding signal in the experiment with HESX1 [1] was 6.31 upbm affinity estimate (log intensity, higher = more binding, comparable within an allelic series); with VENTX [23], 8.2 upbm affinity estimate (log intensity, higher = more binding, comparable within an allelic series); with SIX6 [24], 9.07 upbm affinity estimate (log intensity, higher = more binding, comparable within an allelic series); with HOXC9 [25], 9.53 upbm affinity estimate (log intensity, higher = more binding, comparable within an allelic series); with VENTX [26], 8.23 upbm affinity estimate (log intensity, higher = more binding, comparable within an allelic series); in the experiment with SIX6 [27], 8.86 upbm affinity estimate (log intensity, higher = more binding, comparable within an allelic series). Besides, the binding signal with SIX6 [28] is 9.06 upbm affinity estimate (log intensity, higher = more binding, comparable within an allelic series); with SIX6 [29] it was 8.91 upbm affinity estimate (log intensity, higher = more binding, comparable within an allelic series); with VENTX [30] it was 8.16 upbm affinity estimate (log intensity, higher = more binding, comparable within an allelic series); in the experiment with SIX6 [31], 9.02 upbm affinity estimate (log intensity, higher = more binding, comparable within an allelic series); with SIX6 [32], 9.06 upbm affinity estimate (log intensity, higher = more binding, comparable within an allelic series); with SIX6 [33] it was 9.03 upbm affinity estimate (log intensity, higher = more binding, comparable within an allelic series). Besides, the binding signal with SIX6 [34] was 9.14 upbm affinity estimate (log intensity, higher = more binding, comparable within an allelic series); with HESX1 [6], 6.36 upbm affinity estimate (log intensity, higher = more binding, comparable within an allelic series); in the experiment with SIX6 [35] it was 9.1 upbm affinity estimate (log intensity, higher = more binding, comparable within an allelic series); with HOXC9 [36], 9.58 upbm affinity estimate (log intensity, higher = more binding, comparable within an allelic series); with SIX6 [37], 9.02 upbm affinity estimate (log intensity, higher = more binding, comparable within an allelic series); with HOXC9 [38] it was 9.41 upbm affinity estimate (log intensity, higher = more binding, comparable within an allelic series). Besides, the binding signal with SIX6 [39] was 9.01 upbm affinity estimate (log intensity, higher = more binding, comparable within an allelic series); with HESX1 [13] it was 6.38 upbm affinity estimate (log intensity, higher = more binding, comparable within an allelic series); in the experiment with SIX6 [40], 9.07 upbm affinity estimate (log intensity, higher = more binding, comparable within an allelic series); with SIX6 [41], 8.99 upbm affinity estimate (log intensity, higher = more binding, comparable within an allelic series); with HESX1 [16], 6.49 upbm affinity estimate (log intensity, higher = more binding, comparable within an allelic series); with HOXC9 [42] it was 9.62 upbm affinity estimate (log intensity, higher = more binding, comparable within an allelic series). The binding signal with HESX1 [21] was 6.49 upbm affinity estimate (log intensity, higher = more binding, comparable within an allelic series).

These data come from article PMC11006913.
